Hit rate of the full screen: of about 410,000 compounds, about 18,000 (4.4%) were called active. Roughly 7% stayed inconclusive and do not appear here. Many of the other results were omitted from the sample, so actives are more common in it than they were. Unmarked numbers belong to inactive results. Cut-off read from the data, not from the text of the source: active = activity change below about -60%; inconclusive = no clear call, values can overlap the other calls; inactive = above about -39%.
% is set by controls: 0 for no effect and ±100 for the full control effect.

The test can be described thus: qHTS Assay for inhibitors of the human cytomegalovirus (HCMV). The conditions noted are these: HFF cells, HCMV-luciferase reporter, 72 h; at 57.5 µM; active compounds read low. From the text: NCGC Assay Overview: Infection with human cytomegalovirus (HCMV) continues to pose significant threats for pregnant women and immunocompromised hosts. HCMV causes serious morbidity and mortality in transplant recipients, and congenital HCMV is the leading infectious cause of mental retardation and deafness in children. In the 1990s, the annual costs associated with the disease burden of congenital CMV were estimated at around $2 billion. A HCMV vaccine is not available yet and HCMV therapies result in intolerable side effects and emergence of drug resistant viruses. […] Towards this goal we have developed and characterized a luciferase HCMV reporter that was initially used in 96 well plates and then optimized to 1536-well plates for utilization in screening of the MLSMR collection, the NGCG diversity collection and the NCGC Pharmaceutical Collection of approved and investigational drugs.
NCGC Assay Protocol Summary:
This is a cell-based assay for HCMV inhibition in HFFs cells. The screening used 2 compound doses and the HCMV-luciferase at MOI of 1 PFU/cell. Cells were treated and infected with HCMV. At 72 h post infection cell lysates were collected and luciferase activity was determined using the Glomax-Multi + Detection System (Promega, Madison, WI). Data were normalized to the controls for basal activity (buffer only) and known HCMV inhibitors Salinmoycin.
1536-well assay protocol for the assay:
(1) Add 3 ul CMV/HFF cell culture. 1000 cells/well in DMEM nirmal media.
(2) Incubate 16 hr at 37C.
(3) Add 23 nl control compound, 10uM of Salinomycin.
(4) Add 23 nl compounds in DMSO solution.
(5) Add 3 ul CMV suspension. Final 1 puf/ul, Virus stock 2000pfu/ul
(6) Incubate 72 hrs at 37C.
(7) Add 4 ul OneGlo Luc Reagent.
(8) Incubate 5 min at room temperature.
In general terms: In qHTS, concentration-response curves come from the screen itself.
Regarding `O=C(N/N=C/c1sc(N2CCCCC2)nc1-c1cccs1)c1cccnc1`, the activity change, negative = inhibition was -80.6% (active).
Regarding `C=C(C)CSc1nc(N)c2c3c(sc2n1)CCC3`, the activity change, negative = inhibition is 31.9%.
As to `COc1ccc(NC(=O)C2CCCN(S(=O)(=O)c3cccc4nonc34)C2)cc1Cl` (stereo not drawn), the activity change, negative = inhibition is -11.9%.
To `COc1cccc(C(=O)N2CCCC(CCC(=O)NCc3ccc(F)c(F)c3)C2)c1` (stereo not drawn) belongs 34.9%; to `CCOc1ccccc1N(CC(=O)NC1CCCCC1)C(=O)CCCC(=O)Nc1ccccn1`, -7.08%; to `COc1ccc(CNC(=O)c2ccc3c(O)c(S(=O)(=O)c4ccccc4)c(=O)[nH]c3c2)cc1`, 6.38%.
`O=C(CSc1nc2ccccc2o1)N1CCN(c2ccc(Cl)cc2)CC1`: the activity change, negative = inhibition was -0.478%.
Regarding `COc1ccc(-c2nn3c(=O)cc(CN4CCN(C(=O)c5ccc(OC)c(OC)c5)CC4)nc3s2)cc1`, the activity change, negative = inhibition was -5.09%.
For the compound `CN(C)c1cc[n+](Cc2ccccc2)cc1`, the activity change, negative = inhibition was -86.3% (active).
For the compound `COC(=O)C[C@H]1C=C[C@H](NC(=O)c2ccc(F)cc2)[C@@H](CO)O1`, the activity change, negative = inhibition was 21.6%.
On to `COC(=O)c1c(C)oc(C)c1S(=O)(=O)NCc1ccc(Cl)cc1`, for which the activity change, negative = inhibition was -3.12%.
For `COc1ccc(Cn2ccn(CC(=O)Nc3cc(C)ccc3C)c(=O)c2=O)cc1`, the activity change, negative = inhibition is 15.8%.
For the compound `CCc1nc2cccnc2n1-c1ccc(CC(=O)Nc2c(C)cccc2C)cc1`, the activity change, negative = inhibition was 0%.
The figure for `CC(C)NC(=O)N1CCN(c2ccncc2S(=O)(=O)N2CCCCC2)CC1` is 9.43%; for `O=C(CSc1oc(-c2ccco2)nc1S(=O)(=O)c1ccc(Cl)cc1)c1ccccc1` it is -0.0708%.
The figure for `Cn1nccc1/C=N\NC(=O)c1ccc(Cl)cc1` is 45.6%.
As to `Nc1ncnc(Nc2cccc(Cl)c2Cl)n1`, the activity change, negative = inhibition was 8.97%.
The figure for `CC1(C)CC2CC(C)(CN2c2ncnc3ccc(Br)cc23)C1` (stereo not drawn) is -62.4% (active); for `CC1=NN(C(=O)CCc2ccccc2O)C(O)(C(F)(F)F)C1` (stereo not drawn) it is -66% (active); for `Cc1ccc(C)c(N2CCN(C(=O)CN3C(=O)COc4ccc(S(=O)(=O)N5CCCCCC5)cc43)CC2)c1` it is -10.9%.
As for `Cc1ccc(/C=C/C(=O)Nc2ccc([N+](=O)[O-])c(NC(=O)/C=C/c3ccc(C)o3)c2)o1`, the activity change, negative = inhibition is -77% (active).
As to `Cc1ccc(-n2c(=O)c3cccnc3n2CC(=O)Nc2ccccc2C(F)(F)F)cc1C`, the activity change, negative = inhibition is -5.4%.
As to `CC(=O)N1c2ccc(S(=O)(=O)N3CCCC(C(=O)NCc4ccc(Cl)cc4)C3)cc2CC1C` (stereo not drawn), the activity change, negative = inhibition was -75.8% (active).
To `CC(NCCc1ccc(S(N)(=O)=O)cc1)C(=O)NCc1ccccc1` (stereo not drawn) belongs -27.8%.
With `Cc1nonc1C1CCCN1C(=O)c1cc(COc2cccc(C(F)(F)F)c2)on1` (stereo not drawn), the activity change, negative = inhibition was 10.6%.
To `COc1ccc(C(=O)NCC(c2ccco2)N2CCc3ccccc32)cc1OC` (stereo not drawn) belongs -5.62%; to `O=C(c1cccc(C(=O)N2CCN(c3ccc(F)cc3)CC2)c1)N1CCN(c2ccc(F)cc2)CC1`, -88.8% (active); to `Cc1cccc(C)c1-n1nnnc1C1C(=O)NC(=S)N1c1ccccc1` (stereo not drawn), 26.7%.
In the case of `Cc1ccc(/C=N/NC(=O)C(NC(=O)c2ccccc2)c2n[nH]c(=O)c3ccccc23)cc1` (stereo not drawn), the activity change, negative = inhibition was 19.8%.
With `COc1ccc(Cc2n[nH]c(=S)n2NC(=O)Nc2ccc(C)cc2)cc1`, the activity change, negative = inhibition is 4.71%.
As for `CCn1c(=O)c(=O)n(CC)c2cc(S(=O)(=O)N3CCc4ccccc43)ccc21`, the activity change, negative = inhibition was -35.5%.
`CC(=O)Nc1ccc(S(=O)(=O)N2CCn3cccc3C2C)cc1` (stereo not drawn): the activity change, negative = inhibition is 36.8%.
To `CCOC(=O)c1ccc(N2C(=O)c3[nH]nc(-c4ccccc4)c3C2c2ccc(C(C)C)cc2)cc1` (stereo not drawn) belongs -27.7%; to `CCOC(=O)C(=Cc1ccccc1OC)C(=O)OCC`, -65.2% (active); to `Cc1ccccc1CNC(=O)c1ccc(NC(=O)N2CCCCc3ccccc32)cc1`, -4.65%.
As to `O=C(CCC1CCCN(C(=O)c2ccc(F)c(F)c2)C1)N1CCN(c2ccccn2)CC1` (stereo not drawn), the activity change, negative = inhibition was -29.8%.
To `CCS(=O)(=O)n1nc(-c2ccccc2)nc1SCc1ccccc1` belongs 138%; to `O=C(N/C(=C\c1ccc([N+](=O)[O-])cc1)C(=O)N1CCCCC1)c1ccco1`, -3.57%; to `CCc1nnc2c3ccccc3nc(N3CCN(c4ccc(C)cc4C)CC3)n12`, 2.29%.
Regarding `COc1ccc(Br)cc1C1CC(=O)Nc2c1c(C)nn2-c1nc(C)cc(C)n1` (stereo not drawn), the activity change, negative = inhibition was -4.09%.
For the compound `CCOc1ccccc1CNC(=O)C1CCCN(S(=O)(=O)c2ccc3c(ccn3C)c2)C1` (stereo not drawn), the activity change, negative = inhibition was -5.75%.
In the case of `COc1ccc(N(C)S(=O)(=O)c2ccc3c(c2)CC(C)N3C(=O)C2CC2)c(OC)c1` (stereo not drawn), the activity change, negative = inhibition was -22.8%.
`O=C(CN1C(=O)S/C(=C\c2ccccc2Cl)C1=O)NC1C=CS(=O)(=O)C1` (stereo not drawn): the activity change, negative = inhibition is -66.8% (active).
As for `CS/C(=C\[N+](=O)[O-])Nc1ccc(C)cc1`, the activity change, negative = inhibition was -61.4% (active).
Turning to `Cc1ccc(C)c(N2CCN(C(=O)CCCCCn3c(=S)[nH]c4ccc(N5CCOCC5)cc4c3=O)CC2)c1`, the activity change, negative = inhibition was -88.3% (active).
For the compound `CC(C)OCCCn1c(SCC(=O)c2ccccc2)nc2c(sc3ccccc32)c1=O`, the activity change, negative = inhibition is -3.18%.
Regarding `CC(=O)c1ccc(NC(=O)CCc2nc(-c3ccc(C)cc3)no2)cc1`, the activity change, negative = inhibition is 2.06%.
Take `CNc1ccc(-c2nc(-c3ccccc3C)no2)cc1[N+](=O)[O-]`: the activity change, negative = inhibition is 63.3%.
To `O=C(/C=C/c1ccc(Cl)c([N+](=O)[O-])c1)c1cccnc1` belongs -80.5% (active); to `COc1ccc(CCNc2nc3c(-c4cccc(F)c4)nnn3c3ccccc23)cc1OC`, 30.2%.
As to `O=C1C=C[C@]23OCCC[C@@]2(CCCO)CCCC3=C1`, the activity change, negative = inhibition was -2.29%.
To `COc1ccc2oc(-c3ccc(C)c(NC(=O)c4sc5ccccc5c4Cl)c3)nc2c1` belongs 47.4%; to `COc1ccc(Cn2ccnc2SCC(=O)NCc2ccco2)cc1`, -17.3%.
For `CSc1nc(-c2ccccc2Cl)nc2c1Cc1c(CO)cnc(C)c1O2`, the activity change, negative = inhibition was 9.54%.
As for `CC1CCN(S(=O)(=O)c2ccc3c(c2)N(CC(=O)NCCc2ccccc2)C(=O)CO3)CC1`, the activity change, negative = inhibition was -11.1%.
`O=C(NCc1ccco1)/C(=C/c1cccc([N+](=O)[O-])c1)NC(=O)c1ccco1`: the activity change, negative = inhibition was 20.5%.
To `CC(C)c1ccc2oc(-c3cc(NC(=O)c4cccs4)ccc3Cl)nc2c1` belongs -18.9%; to `CCn1c2ccccc2c2nnc(N3CCN(c4cc(C)ccc4C)CC3)nc21`, -34%; to `Cc1ccc(OCC(=O)c2cc(C)n(Cc3ccco3)c2C)c([N+](=O)[O-])n1`, -78.9% (active).
To `COc1cccc(C(c2nnnn2-c2ccc3c(c2)OCCO3)N2CCC3(CC2)C(=O)NCN3c2ccccc2)c1OC` (stereo not drawn) belongs -15.1%; to `Cc1ccc(C(=O)CSc2nc(-c3ccccc3)nc3c2CCCC3)c(C)c1`, 2.92%.
The figure for `COc1cc(/C=N/O)cc(Br)c1OS(=O)(=O)c1ccc(C)cc1` is -76.2% (active); for `Cc1nc2c(c(C)nn2-c2ccccc2)c(C)c1CCC(=O)NCCc1ccc(Cl)cc1` it is -1.35%; for `CCOc1ccc(CNC(=O)c2cc(=O)[nH]c3ccc(S(=O)(=O)N4CCCCC4)cc23)cc1` it is 66.7%.
As to `NC(=O)C1CCN(C(=O)CC2C(=O)NCCN2Cc2cccc(Oc3ccccc3)c2)CC1` (stereo not drawn), the activity change, negative = inhibition was -38.9%.
Turning to `COc1ccc(CCNCc2c(-c3ccccc3)n(C)c3ccccc23)cc1`, the activity change, negative = inhibition was -5.91%.
To `CC(=O)c1ccc(NC(c2ccc(F)cc2)c2nnc(-c3ccccc3)o2)cc1` (stereo not drawn) belongs 16.8%; to `COc1cccc(Cn2c(SCc3ccc(C(=O)N4CCC(C)CC4)cc3)nc3ccncc32)c1`, -13.1%; to `O=C(/C=C/c1ccc([N+](=O)[O-])o1)NNC(=O)c1ccc(F)cc1`, -99.5% (active).
Consider `O=C(COc1ccc(Br)cc1)OCC(=O)c1ccc[nH]1`, for which the activity change, negative = inhibition is 42.3%.
Regarding `CC[C@]12c3[nH]c4ccc(OC)cc4c3CCN1C(=O)C(CC(=O)NCCN1CCOCC1)C[C@@H]2C(=O)N1CCN(C(=O)C2CC2)CC1` (stereo partly drawn), the activity change, negative = inhibition is 3.72%.
`CCc1ccc(Nc2n[n+](-c3ccccc3)c(-c3cccc(Cl)c3Cl)s2)cc1`: the activity change, negative = inhibition is -69.1% (active).
Turning to `O=C(/C(=C/c1cccc(Cl)c1)c1nc2ccccc2[nH]1)c1ccccc1`, the activity change, negative = inhibition was -99.6% (active).
Turning to `CCOC(=O)N1CCN(Cc2nc3c(c(=O)n(C)c(=O)n3C)n2Cc2ccccc2)CC1`, the activity change, negative = inhibition was -2.17%.
As for `CC(C)c1nc(SCC(=O)Nc2cccc(C(=O)O)c2)c2c3c(sc2n1)CCCC3`, the activity change, negative = inhibition is -5.06%.
For `CCc1ccc(C2CC(=O)c3c([nH]c(C(=O)OCc4ccc(C)cc4)c3C)C2)cc1` (stereo not drawn), the activity change, negative = inhibition was -27.1%.
Consider `CC(=O)N1Cc2cc(C(=O)NCc3cccc(F)c3)nc(-c3cccc(C4=CCCCC4)c3)c2[C@H]1CCO`, for which the activity change, negative = inhibition was 3.64%.
Consider `COc1ccc(/C=C/c2nc(C#N)c(NCc3ccc(F)cc3)o2)cc1OC`, for which the activity change, negative = inhibition is 9.25%.
On to `O=C(Nc1nnc(S(=O)(=O)N2CCCc3ccccc32)s1)c1cccc(F)c1`, for which the activity change, negative = inhibition is -22.4%.
With `Cc1ccc(CCNC(=O)c2ccc(CS(=O)(=O)Cc3cccc(C)c3)o2)cc1`, the activity change, negative = inhibition is -17.4%.
In the case of `O=C(Nc1cc2c3c(c1)C1CCCC1CN3CC1CCCC21)c1ccc([N+](=O)[O-])cc1` (stereo not drawn), the activity change, negative = inhibition is -31.6%.
As for `CCOC(=O)c1c(NC(=O)/C=C/c2ccc(OC)cc2)sc2c1CCC(C)C2` (stereo not drawn), the activity change, negative = inhibition was -22.4%.
For `COc1ccc(-c2cc(=O)oc3cc(OC(C)C(=O)Nc4ccc(CN5CCOCC5)cc4)ccc23)cc1` (stereo not drawn), the activity change, negative = inhibition was -70.7% (active).

The values above are taken from PubChem BioAssay AID1259415 (National Center for Advancing Translational Sciences (NCATS), 2018).
